Most compounds without a hit are left out; they make up all but 7.2% or so of the library.
PK Bst: alters activity of Bacillus stearothermophilus pyruvate kinase; actives 1.2% (n = 51,000); purified pyruvate kinase, luminescence ATP production; ribose 5-phosphate activator present at AC10; Potency, µM; AID 361; in the data active = potency below about 11 µM; inconclusive = mostly about 12 µM to 25 µM;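 the screen sought inhibitors and activators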;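 also: scaled between full activation by ribose 5 phosphate and full inhibition by luteolin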
HEK293 cAMP ctrl: raises cAMP in parental HEK293 cells, TSHR agonist counter-screen. AID 938. Potency, µM (top dose mostly 57.1 µM), without a hit: top-dose activation, hits mostly activators. actives 2.5% (n = 73,000). parental HEK293 CNG cAMP sensor, membrane potential fluorescence; also: % of control where 0% means no effect; nearly all actives have a fitted effect of over 55% in size
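Parental HEK 293 cells stably expressing a cAMP-gated CNG channel were loaded with membrane potential dye containing 100 uM RO 20-1724 for 60 min. Compound added for 30 min; depolarization read as fluorescence intensity at 590 nm.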
Luciferase inh: inhibitors of firefly luciferase | P08659 | purified firefly luciferase, luminescence, 8 min | Potency, µM (titrated, usually from 57.1 µM), for inactives: at the highest dose activity change, negative = inhibition, most hits filed as inhibitors | actives 2.2% (n = 72,000); also: % is scaled to controls: 0 for no effect and ±100 for the full control effect; nearly all actives have a fitted effect of over 40% in size
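Inhibition of light generation by firefly luciferase from ATP and luciferin was profiled with concentration-response curves per sample, ATP held at 10 uM within the enzyme's linear range. Plates were read by luminescence after an 8-minute ambient incubation.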
ERK AVP inh: inhibitors of vasopressin-stimulated ERK signaling pathway; HEK293-V1b, vasopressin-stimulated pERK AlphaScreen; Potency, µM (top dose mostly 57.5 µM), for the others: at the highest dose activity, negative = inhibition, usual class: inhibitors; actives 0.99% (n = 72,000); also: % is scaled to controls: 0 for no effect and ±100 for the full control effect; nearly all actives have a fitted effect of over 55% in size
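HEK293 cells stably expressing V1b receptor, preincubated 30 min at 37 °C with compound, then stimulated 5 min with 25 nM vasopressin. Phospho-ERK by AlphaScreen SureFire after 5 h RT; normalized to DMSO and vasopressin; AC50 by Hill fit.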
TSHR ag: activates the human thyroid stimulating hormone receptor. P16473. HEK293-CNG-TSHR cells (CNG channel as cAMP sensor), membrane potential dye, cAMP. Potency, µM (series often up to 57.1 µM), for inactives: top-dose activation, actives largely listed as activators. actives 0.48% (n = 73,000). AID 926; active = well fitted activation curve with a large enough effect in the main read-out, with a control signal flat, not every such curve was filed as active; inconclusive = small, poorly fitted or top-dose-only effect, or a change in a side signal; inactive = no such curve, though single readings can be large or run the other way; % of control where 0% means no effect;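 also: the control signal comes from parental cells without the receptor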
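HEK 293 cells stably expressing TSHR and a cAMP-gated CNG channel; parental CNG-only cells as counterscreen. Cells preloaded 60 min with membrane potential dye plus 100 uM RO 20-1724, then compound 30 min; fluorescence read at 590 nm.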
Tau fil binding: tau filament binding. P10636. recombinant tau filaments, thioflavin S fluorescence, 15 h; filaments grown with octadecylsulfate alongside compound. Potency, µM (highest dose often 57.1 µM), for the others: at the top dose activity change, negative = inhibition. actives 2% (n = 71,000). AID 596;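 also: % is scaled to controls: 0 for no effect and ±100 for the full control effect; actives lower thioflavin S fluorescence by blocking filaments or displacing dye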
Target sequence (P10636 whole entry, looked up): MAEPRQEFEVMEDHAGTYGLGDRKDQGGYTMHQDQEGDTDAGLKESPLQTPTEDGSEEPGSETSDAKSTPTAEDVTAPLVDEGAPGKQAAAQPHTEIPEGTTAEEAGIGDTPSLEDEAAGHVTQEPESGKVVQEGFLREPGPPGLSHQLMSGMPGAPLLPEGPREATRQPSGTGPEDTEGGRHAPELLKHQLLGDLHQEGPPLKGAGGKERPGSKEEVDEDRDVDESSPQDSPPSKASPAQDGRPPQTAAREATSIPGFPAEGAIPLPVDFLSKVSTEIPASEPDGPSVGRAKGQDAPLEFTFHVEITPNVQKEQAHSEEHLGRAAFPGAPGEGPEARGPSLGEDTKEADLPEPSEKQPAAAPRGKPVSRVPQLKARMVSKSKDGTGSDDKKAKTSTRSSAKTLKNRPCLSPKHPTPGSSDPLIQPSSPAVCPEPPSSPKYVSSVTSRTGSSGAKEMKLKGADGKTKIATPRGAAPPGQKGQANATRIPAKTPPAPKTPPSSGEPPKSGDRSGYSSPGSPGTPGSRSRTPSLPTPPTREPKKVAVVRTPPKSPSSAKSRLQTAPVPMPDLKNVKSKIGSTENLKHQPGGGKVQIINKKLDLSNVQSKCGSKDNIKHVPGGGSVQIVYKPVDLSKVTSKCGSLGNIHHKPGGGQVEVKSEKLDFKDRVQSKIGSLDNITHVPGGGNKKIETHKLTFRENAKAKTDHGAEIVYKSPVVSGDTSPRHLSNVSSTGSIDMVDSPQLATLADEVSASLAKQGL
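Thioflavine S fluorescence (ex 450, em 510 nm) reports filaments formed from 1 uM human tau plus 30 uM ODS over 15 h at 37 C (10 mM HEPES pH 7.4, 100 mM NaCl, 5 mM DTT); compounds displacing dye or blocking filaments lower signal.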
The depositor's hits bear a star; i = inactive; ? = inconclusive; nt = no result shown; ! = a repeat was not active; [ ] = remark or other dose. Unless noted, calls follow the shape of the dose curve; as a rule, active = well fitted curve in the direction sought with a large enough effect; inconclusive = small, poorly fitted or top-dose-only effect, or another doubt; inactive = no such curve, though single readings can be large; an effect the other way counts as inactive or inconclusive. Potency is read from the fitted curve at half-maximal effect.

SMILES	PK Bst	HEK293 cAMP ctrl	Luciferase inh	ERK AVP inh	TSHR ag	Tau fil binding
CCOC(=O)CC(=O)CSc1nc2c(cc1C#N)CCCCC2	?	nt	10µM*	nt	nt	nt
O=[N+]([O-])c1ccc(CSc2ncnc3c2ncn3[C@@H]2O[C@@H](CO)[C@@H](O)[C@H]2O)cc1	nt	-9.6%	0.5%	3.6%	6.8%	-7.9%
COc1ccc(-c2cc(C(F)F)nn2-c2ccc(S(N)(=O)=O)cc2)cc1F	nt	nt	nt	6.3%	nt	nt
COc1cccc(C2CC(c3ccccc3C)n3nc(N)nc3N2)c1 (stereo not given)	nt	7.4%	1.2%	-21.5%	0.4%	-9.1%
COC(=O)C1=CO[C@@H](O[C@H]2OC(CO)C(O)C(O)C2O)C2C1CC(O)C2C (stereo not given in full)	nt	nt	nt	18.0%	nt	nt
Nc1nonc1-c1nc2ccccc2n1Cc1ccccc1	>57	25.1µM*	1.0%	31.7%	?	54.4%
CNC(=O)Oc1ccc2c(c1)C1(C)CCN(C)C1N2C (stereo not given)	nt	nt	nt	13.0%	nt	nt
CC(=O)Nc1cccc(NC(=O)CSc2ncc(-c3ccc(Cl)cc3)n2Cc2ccco2)c1	>57	25.1µM*	1.0%	14.4%	?	20.6%
CCOc1ccc(OCC)c(NC(=O)CSc2nc3cccnc3n2C)c1	nt	31.6µM*	-2.5%	-26.0%	?	-9.4%
O=C(Nc1ccc2c(c1)OCO2)C1(S(=O)(=O)c2ccc(Cl)cc2)CC1	>57	-1.6%	0.5%	18.9%	2.0%	15.8µM*
CC(C)(C)NC(=O)NC(=O)COc1ccccc1C#N	i	4.2%	20µM*	36.3%	-2.8%	-15.4%
CCn1c(C)nc2cc(-c3nc4n(n3)Cc3ccccc3-4)ccc21	0.0948*	-4.8%	0.0501µM*	4.6%	0.0%	172.1%
CCNc1oc(COc2cccc(C)c2)nc1C#N	>57	?	-6.1%	-8.0%	?	-1.6%
CCOC(=O)c1cnn2c(C(F)(F)F)cc(-c3ccco3)nc12	>57	21.6%	-0.5%	4.0%	-10.2%	-7.6%
S=C(c1ccc(-c2ccccc2Cl)o1)N1CCOCC1	nt	20.9%	15.8µM*	25.1µM*	nt	15.8µM*
CC(C)C[C@@H](CC(=O)N[C@@H](CCC(=O)O)CC(=O)O)NC(=O)[C@@H]1CCCC[C@H]1NC(=O)C[C@H](CCCN)NC(=O)C[C@H](Cc1c[nH]c2ccccc12)NC(=O)[C@@H]1CNCC[C@H]1N	nt	19.5%	nt	nt	10.8%	-6.6%
O=c1c(-c2ccc(O)cc2)coc2cc(O)ccc12	nt	1.2%	10µM*!	4.2%	-2.6%	?
CCC/C=C(\CCC)C(NC(=O)c1ccc(C(F)(F)F)cc1)c1ccc(C(F)(F)F)cc1 (stereo not given)	nt	27.1%	nt	12.7%	15.1%	12.4%
Fc1ccccc1N1CCN(CCCNc2ccc3nncn3n2)CC1	nt	?	3.3%	10.8%	?	10.1%
CCCC[C@@H]1C[C@H]1C(NC(=O)c1cccnc1)c1ccc(Cl)cc1 (stereo not given in full)	nt	25.1µM*	nt	?	?	2.5%
O=C(NCc1ccc2c(c1)OCO2)c1nn(-c2ccccc2)c(=O)c2ccccc12	>57	25.1µM*	-0.6%	6.3%	?	18.0%
CCC/C=C(\CCC)C(NS(=O)(=O)c1ccc(C(F)(F)F)cc1)c1ccc(-c2ccccc2)cc1 (stereo not given)	nt	-1.0%	nt	14.8%	-3.6%	166.2%
Cc1cccc(OCc2nc(C#N)c(NCc3ccc4c(c3)OCO4)o2)c1	>57	15.8µM*	-0.9%	-13.1%	?	12.8%
CC1(NC[C@@H](O)COc2cccc3[nH]ccc23)CCC(C(C)(C)NC(=O)CBr)CC1 (stereo not given in full)	nt	15.4%	-3.4%	nt	-3.8%	-6.8%
Cc1occc1C(=O)Nc1sc2c(c1C(N)=O)CCCCC2	i	?	12.6µM*	-10.1%	?	-6.9%
SMILES	PK Bst	HEK293 cAMP ctrl	Luciferase inh	ERK AVP inh	TSHR ag	Tau fil binding
O=C(Nc1ccc(CN2CCCCC2)cc1)c1ccc2c(c1)OCO2	>57	12.4%	-20.4%	-15.2%	8.9%	24.4%
N#CC(C#N)=c1ccc2c(c1)N1C3=C(CCCC3)CC3CCCCC31N=2 (stereo not given)	nt	-86.9%	-0.7%	2.51µM*	?	1.58µM*
COCCn1c(SCc2ccc(C(=O)OC)o2)nc2cc(Cl)ccc2c1=O	>57	20µM*	1.3%	-1.8%	?	21.6%
O=C1[C@H]2[C@H]3[C@H](O)[C@H](O)C/C(=N/OC[C@@H](O)COCc4ccco4)[C@H]3CC[C@@H]2C(=O)N1C[C@@H]1CCCO1	nt	6.2%[11.4 µM]	0.5%[11.4 µM]	8.9%[11.5 µM]	-4.7%[11.4 µM]	nt
c1cncc(-c2nccc(NCc3cccs3)n2)c1	nt	13.8%	-0.5%[2.29 µM]	31.6µM*	8.1%	-9.8%
O=C(OC1Cc2c(O)cc(O)cc2OC1c1cc(O)c(O)c(O)c1-c1c(C2Oc3cc(O)cc(O)c3CC2O)cc(O)c(O)c1O)c1cc(O)c(O)c(O)c1 (stereo not given)	nt	nt	nt	-10.7%	nt	nt
Cn1nnnc1SCc1nnc(-c2ccc(Cl)cc2)o1	>57	7.5%	5.2%	-2.7%	-0.6%	-9.6%
CCOC(=O)c1c(C)oc2ccc(NS(=O)(=O)c3ccc4c5c(cccc35)C(=O)N4)cc12	>57	10.0%	0.3%	?	25.1µM*	7.94µM*
Cc1cc(N)c2cc(NC(=O)Nc3ccc4nc(C)cc(N)c4c3)ccc2n1	nt	6.1%[11.4 µM]	2.6%[11.4 µM]	-11.7%[11.5 µM]	-0.7%[11.4 µM]	246.6%[11.4 µM]
O=C(Cn1cnc2ccccc2c1=O)c1ccc2c(c1)OCCO2	nt	15.2%	12.6µM*	-11.8%	0.2%	8.8%
CCSc1nc2c([nH]c3ccccc32)c(=O)n1C	nt	2.3%	5.6%	nt	4.0%	90.6%
c1ccc(CCc2ccccc2-c2nc(-c3ccccn3)no2)cc1	nt	25.1µM*	1.0%	8.0%	?	124.6%
CNc1nc(-c2ccc3c(c2)OCO3)nc2ccccc12	nt	-38.6%	-3.7%[2.29 µM]	?	?	59.1%
CN(C)C(=O)c1ccc(-c2nc(N3CCOCC3)c3ccccc3n2)cc1	nt	-9.1%	-1.0%[2.29 µM]	-27.0%	2.6%	0.5%
COc1cccc(-c2nn(-c3ccccc3)cc2C(=O)NCC(=O)O)c1	nt	0.2%	20µM*	-14.9%	-3.4%	1.0%
CCC/C=C(\CCC)C(NC(=O)c1ccc(C(F)(F)F)cc1)c1ccccc1 (stereo not given)	nt	15.8µM*	nt	5.1%	?	-12.6%
Cc1c(-c2nc(N)nc(Nc3ccccc3)n2)oc2ccccc12	?	7.8%	25.1µM*	-8.4%	nt	105.5%
CCC1CCCCN1C(=O)CSc1nc2c([nH]c3ccccc32)c(=O)n1C (stereo not given)	>57	31.6µM*	-0.2%	-7.6%	?	5.1%
O=C(Nc1cccc(Cl)c1)Nc1ccc2c(c1)OCO2	nt	-15.5%	15.8µM*	?	-29.2%	12.6µM*
COC(=O)C1=C(C)NC(C)=C(C(=O)OC)C1C1CC=CCC1 (stereo not given)	nt	20.6%	nt	nt	20µM*	nt

Screens deposited in PubChem BioAssay by National Center for Advancing Translational Sciences (NCATS).
